The results in this text go back to PubChem BioAssay (NCATS).

Structures are written as SMILES. Inconclusive results are not listed. Entries that show only a call come without a potency. The source made the active and inactive calls. The call rests on the fitted dose curve; in most records, active means well fitted curve in the direction sought with a large enough effect; inconclusive means small, poorly fitted or top-dose-only effect, or another doubt; inactive means no such curve, though single readings can be large; an effect the other way counts as inactive or inconclusive.

One experiment deals with Aldehyde dehydrogenase, mitochondrial (Homo sapiens) (UniProt P05091). Nature of the experiment: qHTS for Inhibitors of the Aldehyde Dehydrogenase Family (ALDH2) Primary screen (AID 2061308). Further: nearly all actives have a fitted effect of over 55% in size. The conditions noted are these: ALDH2 enzyme inhibition qHTS, 1536-well; series mostly up to 56 µM. Background: qHTS replaces the single test concentration by a dilution series.
For the molecule `C[C@@H]1CN(c2c(F)c(F)c3c(=O)c(C(=O)O)cn(C4CC4)c3c2F)C[C@H](C)N1`, the activity change, negative = inhibition was -0.742% [at 11.2 µM] (inactive).

In the case of `O=C(NCCCc1cnc[nH]1)NCCCN(Cc1ccc(Cl)c(Cl)c1)c1ccc(Br)cn1`, the Potency result was “inactive”.

Turning to `Cn1ccc2cc(-c3ccc4ncnc(NCc5cccs5)c4c3)ccc21`, the Potency entry is “inactive”.

As for `COc1cccc(-c2csc(NC(=O)c3ccncc3NS(=O)(=O)c3ccc(C)cc3)n2)c1`, the Potency result was “inactive”.

On to `C[S+](=O)([O-])c1ccc(-c2ccc(=O)n(CC(=O)NCCc3ccccc3)n2)cc1`, for which the Potency result was “inactive”.

As to `COc1cc(NC(=O)C(OC(=O)CNC(=O)c2ccccc2)c2ccccc2)cc(C(F)(F)F)c1` (stereo not given), the Potency entry is “inactive”.

On to `C=C1C(=O)O[C@@H]2/C=C(\CO)CC/C=C(\CO)[C@H](OC(C)=O)C(OC(=O)C(C)CC)C12` (stereo not given in full), for which the Potency entry was “inactive”.

Turning to `CCN(CC)CCCC(C)n1c(-c2ccccc2)nc2c(N3CCOCC3)nc(C)nc21` (stereo not given), the Potency result was “inactive”.

Regarding `Fc1cccc(CNc2ncnc3ccc(-c4ccccc4Cl)cc23)c1`, the Potency entry is “inactive”.

Take `O=C(NCCc1nc2ccccc2n1CCOc1ccc(C(F)(F)F)cc1)C1CCCCC1`: the Potency result is “inactive”.

`CCN(CC)CCCCn1c(-c2ccccc2)nc2c(NCc3ccccc3)nc(C)nc21`: the Potency entry was “inactive”.

Consider `N#Cc1ccc(-c2ccc(NC(=O)c3cccs3)cn2)cc1`, for which the Potency result is “inactive”.

Turning to `O=[S+]([O-])(Nc1ccc(N2CCNCC2)cc1)c1ccc(NCc2cccc(Cl)c2O)cc1`, the Potency result is “inactive”.

As for `O=C1CCc2cc(S(=O)(=O)Nc3cccnc3)ccc2N1`, the Potency result was “inactive”.

Take `Fc1ccc(-c2ccc(Nc3nc(-c4ccncc4)nc4ccccc34)cc2F)c(F)c1`: the Potency entry is “inactive”.

Consider `CCCCNc1nc(C)nc2c1nc(-c1ccccc1)n2CCN(C)C`, for which the Potency entry is “inactive”.

Take `COC(=O)c1c(-c2ccccc2)no[n+]1[O-]`: the Potency entry is “inactive”.

On to `C[C@@H]1CC[C@]2(C(=O)O[C@@H]3O[C@H](CO)[C@@H](O)[C@H](O)[C@H]3O)CC[C@]3(C)C(=CCC4[C@@]5(C)C[C@@H](O)[C@H](O)[C@](C)(C(=O)O)C5CC[C@]43C)[C@@H]2[C@]1(C)O` (stereo not given in full), for which the Potency result was “inactive”.

As for `CCN1CCCC1Cn1c(-c2ccccc2)nc2c(NCc3ccccc3)nc(C)nc21` (stereo not given), the Potency entry was “inactive”.

Regarding `O=C(CNC(=O)c1cccc2ccccc12)OC(C(=O)Nc1cc(C(F)(F)F)ccc1Cl)c1ccccc1` (stereo not given), the Potency entry was “inactive”.

`COc1cccc(-c2ccc3ncnc(NCc4cccc(C)c4)c3c2)c1`: the Potency result was “inactive”.

On to `Cc1cc(-c2cnc(N)c3c(-c4ccc5scnc5c4)csc23)n(C)n1`, for which the Potency result was “inactive”.

Consider `O=S(=O)(c1ccccc1)N1CCN(c2nc(C3CC3)nc3ccccc23)CC1`, for which the Potency result was “inactive”.

Take `Cc1noc(C)c1-c1ccc2ncnc(NC(C)c3ccco3)c2c1` (stereo not given): the Potency entry is “inactive”.

Consider `Oc1ccc(CNCc2ccc3c(c2)OCO3)c2cccnc12`, for which the Potency entry was “inactive”.

As for `Cc1ccc(S(=O)(=O)Nc2ccccc2N2CCCCC2)s1`, the Potency entry is “inactive”.

Regarding `CCOC(=O)Nc1sc2c(c1C(N)=O)CCCC2`, the Potency result is “inactive”.

For `Cc1ccc(S(=O)(=O)Nc2cnccc2C(=O)Nc2nc(-c3nc4ccccc4s3)cs2)cc1`, the Potency entry is “inactive”.

Take `COc1cccc(S(=O)(=O)N2CCN(S(=O)(=O)c3ccc4c(c3)OCCO4)CC2)c1`: the Potency entry was “inactive”.

Consider `COc1cc(O)c(C(CC(=O)N2CC(C)CC(C)C2)c2ccc(O)cc2)c(OC)c1` (stereo not given), for which the Potency entry is “inactive”.

`CC(C)(C)c1ccc(-c2nc(SCCCOc3ccccc3)n3[nH]c(=O)cc3n2)cc1`: the Potency entry was “inactive”.

`COc1cccc(C2=Nn3c(nnc3-c3cccc(OC)c3OC)SC2)c1`: the Potency result was “inactive”.

On to `Cc1ccc(C(=O)Nc2ccccc2C(=O)Nc2nc(-c3ccccc3)cs2)cc1`, for which the Potency entry is “inactive”.

As to `COc1cccc(C)c1NC(=O)C(OC(=O)CNC(=O)c1ccccc1)c1ccccc1` (stereo not given), the Potency entry was “inactive”.

In the case of `O=S(=O)(c1ccc(Cl)cc1)N1CCN(S(=O)(=O)c2ccc3c(c2)OCCO3)CC1`, the Potency entry is “inactive”.

On to `Cc1cc(C)c(-c2nnc(NC(=O)Nc3ccc4ccccc4c3)s2)c(C)c1`, for which the Potency entry was “inactive”.

Turning to `COc1cccc(-c2nnc3n2N=C(c2c(OC)cccc2OC)CS3)c1`, the Potency entry is “inactive”.

With `O=C(O)c1ccc2c(c1)C(=O)N([C@H](Cc1ccc(O)cc1)C(=O)O)C2=O`, the Potency entry is “inactive”.

For the molecule `Cc1ccccc1C(=O)N1CCc2cc(-c3nc(NC(=O)Cc4ccccc4)sc3C)ccc21`, the Potency entry was “inactive”.

With `CC(=O)O[C@@H]1C(=O)O[C@@H]2[C@H]1OC(=O)[C@@H]2OC(C)=O`, the Potency entry was “inactive”.

In the next experiment the target is Retinaldehyde dehydrogenase 3 (Homo sapiens) (UniProt P47895). Nature of the experiment: qHTS for Inhibitors of the Aldehyde Dehydrogenase Family (ALDH1A3) Primary screen (AID 2061315). The settings on record: ALDH inhibition qHTS; series mostly up to 56 µM.
For the molecule `C[C@@H]1CN(c2c(F)c(F)c3c(=O)c(C(=O)O)cn(C4CC4)c3c2F)C[C@H](C)N1`, the activity change, negative = inhibition was 1.69% [at 11.2 µM] (inactive).

As to `O=C(NCCCc1cnc[nH]1)NCCCN(Cc1ccc(Cl)c(Cl)c1)c1ccc(Br)cn1`, the Potency result was “inactive”.

For `Cn1ccc2cc(-c3ccc4ncnc(NCc5cccs5)c4c3)ccc21`, the Potency result is “inactive”.

Turning to `COc1cccc(-c2csc(NC(=O)c3ccncc3NS(=O)(=O)c3ccc(C)cc3)n2)c1`, the Potency result was “inactive”.

As to `C[S+](=O)([O-])c1ccc(-c2ccc(=O)n(CC(=O)NCCc3ccccc3)n2)cc1`, the Potency entry is “inactive”.

In the case of `COc1cc(NC(=O)C(OC(=O)CNC(=O)c2ccccc2)c2ccccc2)cc(C(F)(F)F)c1` (stereo not given), the Potency entry was “inactive”.

For `C=C1C(=O)O[C@@H]2/C=C(\CO)CC/C=C(\CO)[C@H](OC(C)=O)C(OC(=O)C(C)CC)C12` (stereo not given in full), the Potency entry was “inactive”.

On to `CCN(CC)CCCC(C)n1c(-c2ccccc2)nc2c(N3CCOCC3)nc(C)nc21` (stereo not given), for which the Potency entry is “inactive”.

Regarding `Fc1cccc(CNc2ncnc3ccc(-c4ccccc4Cl)cc23)c1`, the Potency result is “inactive”.

On to `O=C(NCCc1nc2ccccc2n1CCOc1ccc(C(F)(F)F)cc1)C1CCCCC1`, for which the Potency entry is “inactive”.

`CCN(CC)CCCCn1c(-c2ccccc2)nc2c(NCc3ccccc3)nc(C)nc21`: the Potency result is “inactive”.

In the case of `N#Cc1ccc(-c2ccc(NC(=O)c3cccs3)cn2)cc1`, the Potency result is “inactive”.

In the case of `O=[S+]([O-])(Nc1ccc(N2CCNCC2)cc1)c1ccc(NCc2cccc(Cl)c2O)cc1`, the Potency entry is “inactive”.

With `O=C1CCc2cc(S(=O)(=O)Nc3cccnc3)ccc2N1`, the Potency result is “inactive”.

For the molecule `Fc1ccc(-c2ccc(Nc3nc(-c4ccncc4)nc4ccccc34)cc2F)c(F)c1`, the Potency result was “inactive”.

As for `CCCCNc1nc(C)nc2c1nc(-c1ccccc1)n2CCN(C)C`, the Potency entry was “inactive”.

As to `COC(=O)c1c(-c2ccccc2)no[n+]1[O-]`, the Potency result was “inactive”.

For the molecule `C[C@@H]1CC[C@]2(C(=O)O[C@@H]3O[C@H](CO)[C@@H](O)[C@H](O)[C@H]3O)CC[C@]3(C)C(=CCC4[C@@]5(C)C[C@@H](O)[C@H](O)[C@](C)(C(=O)O)C5CC[C@]43C)[C@@H]2[C@]1(C)O` (stereo not given in full), the Potency entry was “inactive”.

For `CCN1CCCC1Cn1c(-c2ccccc2)nc2c(NCc3ccccc3)nc(C)nc21` (stereo not given), the Potency entry was “inactive”.

`O=C(CNC(=O)c1cccc2ccccc12)OC(C(=O)Nc1cc(C(F)(F)F)ccc1Cl)c1ccccc1` (stereo not given): the Potency entry is “inactive”.

On to `COc1cccc(-c2ccc3ncnc(NCc4cccc(C)c4)c3c2)c1`, for which the Potency result was “inactive”.

For the molecule `Cc1cc(-c2cnc(N)c3c(-c4ccc5scnc5c4)csc23)n(C)n1`, the Potency entry is “inactive”.

Consider `O=S(=O)(c1ccccc1)N1CCN(c2nc(C3CC3)nc3ccccc23)CC1`, for which the Potency result was “inactive”.

For `Cc1noc(C)c1-c1ccc2ncnc(NC(C)c3ccco3)c2c1` (stereo not given), the Potency result was “inactive”.

Take `Oc1ccc(CNCc2ccc3c(c2)OCO3)c2cccnc12`: the Potency result is “inactive”.

Take `Cc1ccc(S(=O)(=O)Nc2ccccc2N2CCCCC2)s1`: the Potency result is “inactive”.

With `CCOC(=O)Nc1sc2c(c1C(N)=O)CCCC2`, the Potency result is “inactive”.

Consider `Cc1ccc(S(=O)(=O)Nc2cnccc2C(=O)Nc2nc(-c3nc4ccccc4s3)cs2)cc1`, for which the Potency result was “inactive”.

As for `COc1cccc(S(=O)(=O)N2CCN(S(=O)(=O)c3ccc4c(c3)OCCO4)CC2)c1`, the Potency result is “inactive”.

With `COc1cc(O)c(C(CC(=O)N2CC(C)CC(C)C2)c2ccc(O)cc2)c(OC)c1` (stereo not given), the Potency entry is “inactive”.

In the case of `CC(C)(C)c1ccc(-c2nc(SCCCOc3ccccc3)n3[nH]c(=O)cc3n2)cc1`, the Potency result was “inactive”.

Take `COc1cccc(C2=Nn3c(nnc3-c3cccc(OC)c3OC)SC2)c1`: the Potency result is “inactive”.

Regarding `Cc1ccc(C(=O)Nc2ccccc2C(=O)Nc2nc(-c3ccccc3)cs2)cc1`, the Potency entry was “inactive”.

Take `COc1cccc(C)c1NC(=O)C(OC(=O)CNC(=O)c1ccccc1)c1ccccc1` (stereo not given): the Potency entry was “inactive”.

Take `O=S(=O)(c1ccc(Cl)cc1)N1CCN(S(=O)(=O)c2ccc3c(c2)OCCO3)CC1`: the Potency entry was “inactive”.

Turning to `Cc1cc(C)c(-c2nnc(NC(=O)Nc3ccc4ccccc4c3)s2)c(C)c1`, the Potency result is “inactive”.

In the case of `COc1cccc(-c2nnc3n2N=C(c2c(OC)cccc2OC)CS3)c1`, the Potency result is “inactive”.

Regarding `O=C(O)c1ccc2c(c1)C(=O)N([C@H](Cc1ccc(O)cc1)C(=O)O)C2=O`, the Potency result is “inactive”.

`Cc1ccccc1C(=O)N1CCc2cc(-c3nc(NC(=O)Cc4ccccc4)sc3C)ccc21`: the Potency entry was “inactive”.

As to `CC(=O)O[C@@H]1C(=O)O[C@@H]2[C@H]1OC(=O)[C@@H]2OC(C)=O`, the Potency result is “inactive”.
